USP1-UAF1 inh = USP1/UAF1 (human) deubiquitinase inhibition; O94782; recombinant USP1/UAF1, Ub-Rhodamine cleavage fluorescence; Potency, µM (series often up to 57.1 µM), hits mostly inhibitors; 0.23% of 390,000 active; note: nearly all actives have a fitted effect of over 60% in size
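USP1/UAF1 complex (1 nM) preincubated 15 min at room temperature with compound, then Ub-Rho substrate (150 nM final) added. Kinetic fluorescence at 480/540 nm over 6 reads at 60 s intervals; 50 mM HEPES pH 7.8, 0.5 mM EDTA, 0.1 mg/ml BSA, 1 mM TCEP, 0.01% Tween-20.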
Tb PGK inh = T. brucei PGK inhibition | 0.043% of 380,000 active | P07378 | PGK/GAPDH coupled, Kinase-Glo luminescence, 60 min | Potency, µM (titrated, usually from 57.5 µM), actives largely listed as inhibitors | AID 602233; note: nearly all actives have a fitted effect of over 60% in size
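Recombinant glycosomal PGK reaction used 1,3-bisphosphoglycerate generated in-well by GAPDH (100nM final) in 100mM TEA pH 7.6, 5mM MgCl2, 0.01% Tween-20. After 60 minutes at room temperature, ATP was read by Kinase-Glo Plus luminescence end-point.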
GLS inh = glutaminase GLS (human) inhibition; O94925; GLS enzymatic activity, qHTS titration; Potency, µM (highest dose often 45.5 µM), usual class: inhibitors; 0.21% of 410,000 active
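hKGA; 45 mM KH2PO4 pH 8.2 + 0.02% Tween-20; cpd via pin tool; 1 mM Gln soln; GluOx/HRP/Amplex Red; RT 30 min; fluor. t0 & final.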
PI4K2A block = inhibitors of human PI4K2A. Q9BTU6. 0.13% of 420,000 active. activity change, negative = inhibition, % at 76.9 µM. purified PI4K2A, ADP-Glo luminescence, 1 h; active compounds read low; in the data active = activity change below about -50%; inconclusive = mostly about -30% to -49%
Target sequence (Q9BTU6 whole entry, looked up): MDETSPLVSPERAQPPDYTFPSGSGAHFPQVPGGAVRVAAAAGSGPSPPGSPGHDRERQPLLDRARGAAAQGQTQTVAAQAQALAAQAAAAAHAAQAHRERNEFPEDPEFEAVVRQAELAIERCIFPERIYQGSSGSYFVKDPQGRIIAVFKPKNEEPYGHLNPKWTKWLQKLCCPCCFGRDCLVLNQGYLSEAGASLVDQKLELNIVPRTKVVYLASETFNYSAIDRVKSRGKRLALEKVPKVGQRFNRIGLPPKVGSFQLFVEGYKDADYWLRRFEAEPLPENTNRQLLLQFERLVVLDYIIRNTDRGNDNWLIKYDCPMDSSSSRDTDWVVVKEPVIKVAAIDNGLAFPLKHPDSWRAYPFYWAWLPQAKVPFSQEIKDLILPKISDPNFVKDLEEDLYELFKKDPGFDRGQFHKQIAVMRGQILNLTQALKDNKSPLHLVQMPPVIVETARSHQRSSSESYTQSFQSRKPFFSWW
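PI4K2A activity was measured by ADP-Glo luminescence: enzyme (4 ug/mL stock) and phosphatidylinositol (1.2 mM stock) in Tris pH 7.5/MgCl2/EGTA/Triton X-100 buffer were reacted with ATP (300 microM stock) for one hour at ambient temperature.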
Large screens that a line does not name were inactive. Sampled rows, rich in hits. Any-hit rate of the full collection: about 0.53%. Unless noted, calls come from the whole dose curve; as a rule, active = well fitted curve in the direction sought with a large enough effect; inconclusive = small, poorly fitted or top-dose-only effect, or another doubt; inactive = no such curve, though single readings can be large; an effect the other way counts as inactive or inconclusive.

COc1ccc(/C=N/NC(=O)c2nn(-c3ccccc3)c(=O)c3c(N)scc23)cc1	USP1-UAF1 inh inconclusive, PI4K2A block -65
NC[C@@H]1O[C@@H](O[C@H]2[C@@H](O)[C@H](O[C@@H]3[C@@H](O)[C@@H](N)C[C@H](N)[C@H]3O[C@H]3O[C@H](CN)[C@@H](O)[C@@H](O)[C@H]3N)O[C@H]2CO)[C@H](N)[C@@H](O)[C@@H]1O	none (no result: USP1-UAF1 inh, Tb PGK inh, PI4K2A block)
CCc1ccc(CNc2ccc3c(c2)ncn3CC)cc1	none
CC(C)=CCC/C(C)=C\CC/C(C)=C\CC/C(C)=C\CC1=C(C)C(=O)c2ccccc2C1=O	none (no result: USP1-UAF1 inh, Tb PGK inh, PI4K2A block)
O=S(=O)(O)OCC1OC(COS(=O)(=O)O)(C2(OS(=O)(=O)O)OC(CO)C(OS(=O)(=O)O)C(OS(=O)(=O)O)C2OS(=O)(=O)O)C(OS(=O)(=O)O)C1OS(=O)(=O)O (stereo unspecified)	none (no result: USP1-UAF1 inh, Tb PGK inh, PI4K2A block)
CCOC(=O)Oc1ccc(CCNC(=O)[C@H](CCSC)NC(C)=O)cc1OC(=O)OCC	none (no result: USP1-UAF1 inh, Tb PGK inh, GLS inh)
CC1(C)Cc2c(cnn2-c2ccc(F)cc2)C(NC(=O)C2=NNC(=O)CC2)C1 (stereo unspecified)	GLS inh 16µM
CCOC(=O)Cn1cccc1-c1nc(-c2ccc(OC)cc2)c(-c2ccc(OC)cc2)s1	none (no result: USP1-UAF1 inh, Tb PGK inh)
Cc1cn([C@H]2C[C@H](F)[C@@H](CO)O2)c(=O)[nH]c1=O	none (no result: USP1-UAF1 inh, Tb PGK inh, GLS inh)
CCOC(=O)c1[nH]c2ccc(OC)cc2c1NS(=O)(=O)c1ccc(Cl)s1	GLS inh 7.1µM
COc1ccc(-n2sc3ccccc3c2=O)cc1	USP1-UAF1 inh inconclusive, GLS inh inconclusive
Nc1ccc(-c2nc3ccc(C(=O)O)cc3s2)cc1	Tb PGK inh inconclusive
O=C(O)c1ccc(Nc2cnc3ccccc3n2)cc1	PI4K2A block -55.1
O=C(Nc1nc2c(s1)CN(Cc1ccccc1)CC2)c1cccc(S(=O)(=O)N2CCc3ccccc32)c1	USP1-UAF1 inh 28µM
c1ccc2sc(-c3ccc4c(c3)OCO4)nc2c1	Tb PGK inh inconclusive, PI4K2A block -67.6
C=CCn1c(C)c(/C=C/c2cc[n+](C)cc2)c2ccccc21	USP1-UAF1 inh 35µM
CCOc1cc(CNc2ccc(N3CCCC3)cc2)cc(Cl)c1OC	USP1-UAF1 inh 28µM
Nc1nc(N)c2c(n1)CN(Cc1ccc(Cl)cc1)C2	USP1-UAF1 inh inconclusive, GLS inh 11.2µM
O=C(O)C1Nc2ccc(Br)cc2C2C=CCC12 (stereo unspecified)	USP1-UAF1 inh inconclusive, Tb PGK inh 31.6µM, GLS inh 7.94µM
COc1cc2c(cc1OC)-c1cc3ccc4c(c3c[n+]1CC2)OCO4	USP1-UAF1 inh 25µM
COCCN1C(=O)CC(NNC(=O)c2ccc(S(=O)(=O)N3CCCC3)cc2)C1=O (stereo unspecified)	GLS inh 10µM
c1cnc2cc3c(cc2n1)[C@@H]1CNC[C@@H]3C1	none (no result: USP1-UAF1 inh, Tb PGK inh, PI4K2A block)
O=C(N=Nc1c(O)[nH]c2ccccc12)c1cccs1	none
CCCCCC(=O)Nc1cccc(C2=NOC3(C2)C[C@@H](C(N)=O)N(C(=O)c2ccc(OC)cc2)C3)c1 (stereo partly specified)	none
COC1=CC(=O)C=C(OC)C1=O	none
Cc1ccc(C(=O)Nc2ccc(NC(=O)c3ccc(C)o3)cc2)o1	none
Cc1ccc(S(=O)(=O)NCCc2cn3ccsc3n2)cc1	none
O=C(N/N=C\c1c(O)ccc2ccccc12)c1cncc(Br)c1	USP1-UAF1 inh 32µM
O=C(O)c1ccc(Nc2nc3ccccc3nc2NS(=O)(=O)c2cccs2)cc1	none
Oc1ccc(/C=N/Nc2nccnc2Cl)cc1	Tb PGK inh 11.2µM
Oc1cncc(-c2cccnc2)c1	none
Cc1ccc2sc(NNC(=O)c3cc(=O)c4ccccc4o3)nc2c1C	USP1-UAF1 inh 32µM
Cc1ccc(-n2c(SCC(=O)c3ccc(O)c(O)c3)nnc2-c2ccccc2)cc1	none (no result: USP1-UAF1 inh, Tb PGK inh, GLS inh)
CC(C)N1[N]C(=C2C=c3cc(O)ccc3=N2)c2c(N)ncnc21	none (no result: USP1-UAF1 inh, Tb PGK inh, PI4K2A block)
Cc1cccc(NC2=C/C(=N/S(=O)(=O)c3cccs3)c3ccccc3C2=O)c1	USP1-UAF1 inh inconclusive
Cc1[nH][nH]c(=O)c1C(c1ccc(-c2cccc(Cl)c2)o1)c1c(C)[nH][nH]c1=O	USP1-UAF1 inh 28.2µM, PI4K2A block inconclusive
CCOC(=O)[C@H](CCc1ccccc1)N[C@H]1CCCN2CCC[C@@H](C(=O)O)N2C1=O	none (no result: USP1-UAF1 inh, Tb PGK inh, PI4K2A block)
O=C(N/N=C/c1ccoc1)c1cc(O)cc(O)c1	Tb PGK inh inconclusive, GLS inh 12.6µM
CCc1ccc(CNc2ccc(O)cc2)cc1	USP1-UAF1 inh 28.2µM, Tb PGK inh inconclusive, PI4K2A block inconclusive
Cc1ccc(Cn2cc(CN3[C@@H](CC(C)C)COc4cc(Br)ccc4S3(=O)=O)nn2)cc1	none (no result: USP1-UAF1 inh, Tb PGK inh, GLS inh)
CCc1ccc(NC(=O)Cn2c(=O)c(CNc3ccccc3)cc3cc(OC)c(OC)cc32)cc1	GLS inh 15.8µM
CCCCn1c(=O)[nH]c2nc3cc(N)ccc3nc2c1=O	USP1-UAF1 inh 28.2µM
C/C(=N/Nc1ccccc1C(=O)O)c1cccs1	GLS inh 13µM
CN1Cc2cc(C(=O)N3CCC(C4CCNCC4)CC3)ccc2NC(CC(=O)O)C1=O (stereo unspecified)	none (no result: USP1-UAF1 inh, Tb PGK inh, GLS inh)
O=c1c2cc([N+](=O)[O-])ccc2sn1-c1ccccc1	GLS inh 10µM
COc1ccc(C2=C(N)c3ccccc3C2=O)cc1	none
COC(=O)c1cc(Cl)ccc1OC	none (no result: USP1-UAF1 inh, Tb PGK inh, GLS inh)
O=C(Nc1ccc(N2CCOCC2)cc1N1CCOCC1)c1ccc([N+](=O)[O-])cc1	none
O=S(=O)(O)c1ccc2c(N=Nc3ccc(S(=O)(=O)O)c4ccccc34)c(O)c(S(=O)(=O)O)cc2c1	none (no result: USP1-UAF1 inh, Tb PGK inh, PI4K2A block)
CC(=O)NC1C(=O)N(CCN2CCOCC2)c2ccc(Cl)cc21 (stereo unspecified)	Tb PGK inh inconclusive, GLS inh inconclusive
Oc1ccccc1C(Nc1nccs1)c1ccc2cccnc2c1O (stereo unspecified)	GLS inh 16µM

Assay outcomes as filed in PubChem.
